# Experimental data taken from PubChem BioAssay AID624256 (NMMLSC, 2012).
# In all, about 360,000 compounds went through this assay and about 3,700 (1%) were called active. Inconclusive results (about 2%) are left out.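 Rule for the calls: active = normalized GFP-positive differentiation at or above the plate's own cutoff, the solvent-only control mean plus 3 SD; inconclusive = no clear call, values can overlap the other calls; inactive = the rest.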 The sample as a whole holds a higher share of actives than the screen did.
# Assay: HoxA9-arrested leukemia cell differentiation promoters – flow cytometry, MLPCN library, primary screen (AID 624256);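 for GFP+ MAC1+ double positive: cells exposed to compound for four days before flow analysis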;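 for normalized GFP-positive differentiation: cells exposed to compound for four days before flow analysis; 0% = DMSO wells and 100% = fulvestrant positive control at 5 µM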
# Conditions: ER-HoxA9 myeloid progenitors, lysozyme-GFP differentiation, at 10 µM; GFP+ MAC1+ double positive: measured here: differentiation confirmed by MAC1 staining, stronger effect = higher value; normalized GFP-positive differentiation: stronger effect = higher value
Compound,GFP+ MAC1+ double positive [%],outcome,normalized GFP-positive differentiation
COc1cccc(-c2noc(C3CCCN(C(=O)c4ccc(F)cc4)C3)n2)c1 (stereo not drawn),1.2,inactive,
COc1ccccc1C(=O)OCC(=O)Nc1cccc(S(=O)(=O)NC2=NCCCCC2)c1,1.4,inactive,
CCCCOCCCNC(=O)C[C@@H]1C[C@@]2(C(=O)OC)CCCCC=C2N(CCC2=CCCCC2)C1=O,1.3,inactive,
Cc1ccc(F)c(S(=O)(=O)NC(=O)C2(C)CCN2C(=O)c2ccco2)c1 (stereo not drawn),0.9,inactive,
COc1ccccc1CNC(=O)C1CCN(S(C)(=O)=O)CC1,0.7,inactive,
Cc1cc(C)cc(OCC(=O)NNC(=O)c2cc3ccccc3oc2=O)c1,0.7,inactive,
COC(=O)[C@@]12C[C@@H](CC(=O)NCc3cccc(C(F)(F)F)c3)C(=O)N(Cc3ccco3)C1=CCC(C)(C)C2,3.5,inactive,
CN(C(=O)COC(=O)c1ccc(Br)o1)c1c(N)n(Cc2ccccc2)c(=O)[nH]c1=O,0.6,inactive,
OC[C@@H]1CN(Cc2cccs2)C[C@H](n2cnc3c(Nc4ccccc4)ncnc32)O1,1.1,inactive,
CC(C)N1C(=O)c2ccccc2NC(=O)C1C(=O)NCc1cccs1 (stereo not drawn),2.7,inactive,
CC#CC[N+](C)(C)CCCCCC,1.6,,19.3% (active)
Cc1cc(Br)cn2c(Cc3cccc(F)c3)c(-c3cccc(Br)c3)nc12,0.6,inactive,
CSc1ncccc1C(=O)Nc1ccc2c(c1)OCO2,1,inactive,
c1ccc(Cc2c(-c3ccco3)nc3c4ccccc4ccn23)cc1,1.5,inactive,
CC(C)N(C(=O)[C@H]1C[C@H](CC(=O)NC(C)(C)C)C(=O)N2CCc3c([nH]c4ccc(Cl)cc34)[C@]12C)C(C)C,1.5,,8.17% (active)
COC(=O)c1ccc2nc(-c3ccc(OC)c(OC)c3)c(Cc3ccccc3)n2c1,0.7,inactive,
CC(=O)C1=CCC(c2ccccc2)N(S(=O)(=O)c2ccc(C)cc2)C1 (stereo not drawn),1.6,inactive,

Compound,GFP+ MAC1+ double positive [%],outcome,normalized GFP-positive differentiation
COc1ccc(C2C3=C(CCCC3=O)N(CC(=O)O)C3=C2C(=O)CCC3)cc1,17.3,,322% (active)
COC(=O)[C@@]1(Sc2ccc(C)cc2)CC(=O)N(c2cccc(SC)c2)[C@@H]1c1ccccc1,0.4,inactive,
Cc1ccc(-c2ccnc3[nH]n(-c4ccccc4)c(=O)c23)cc1,0.4,,17.5% (active)
O=C(Nc1ccc2c(c1)OCCO2)C1c2ccccc2OCC(=O)N1Cc1ccccn1 (stereo not drawn),1.3,inactive,
C=CCn1c2c(c3ccccc31)CCC2,1.4,inactive,
O=C(NC1CCCCC1)n1c(=O)oc2cc(S(=O)(=O)N3CCCCC3)ccc21,8.3,inactive,
O=C(NC1C2CC3CC(C2)CC1C3)c1ccc(N2CCNCC2)c([N+](=O)[O-])c1 (stereo not drawn),0.8,,16.7% (active)
COC(=O)Cc1c(-c2[nH]c3ccccc3c2CC(=O)OC)[nH]c2ccccc12,17.1,,207% (active)
COc1ccc(C(c2nnnn2C2CCCC2)N2CCN(C/C=C/c3ccccc3)CC2)cc1 (stereo not drawn),0.9,inactive,
COC(=O)[C@]12CCCCC=C1N(Cc1ccco1)C(=O)[C@H](CC(=O)NCCCCc1ccccc1)C2,0.4,inactive,
Cc1ccc(C(=O)OCC(=O)N2CCCCCC2)cc1S(=O)(=O)N1CCOCC1,0.9,inactive,
O=C(NCc1cccnc1)c1cc(C2CCCCN2C(=O)CCc2ccccc2)on1 (stereo not drawn),0.7,inactive,
CC(C(=O)O)N1C(=O)c2cccc3cccc1c23 (stereo not drawn),1.4,inactive,
CC1CN(Cc2ccccc2)C(=S)NC1=O (stereo not drawn),0.4,inactive,
CC(=O)C[C@@H]1OC[C@H](CO)N1S(=O)(=O)c1ccc(C)cc1,2.1,inactive,
COC(=O)Cc1ccc(OC2(C)CCN(Cc3ccc4c(c3)OCCO4)C2)cc1 (stereo not drawn),2.5,inactive,
CC12CCC(=O)C=C1CCC1C2C(O)CC2(C)C1CCC2(O)C(O)CO (stereo not drawn),1.1,inactive,
